Sampled rows, rich in hits. Any-hit rate of the full collection: about 27%.
CYP2C9 activ: human CYP2C9 activators, primary screen, biochemical, luminescence. AID 1024, 2008. recombinant CYP2C9, luciferin-H conversion; stronger effect = higher value; factor 1 = untreated enzyme, 0 = blocked. 1.4% of 96,000 active. activation factor at 5 µM. Cytochrome P450 2C9 (Homo sapiens), P11712;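 active = activation factor of 2 or more for CYP2C9 at a 5 µM dose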;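 note: 0 = sulfaphenazole-blocked wells and 1 = vehicle-only wells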
Target sequence (P11712 whole entry, looked up): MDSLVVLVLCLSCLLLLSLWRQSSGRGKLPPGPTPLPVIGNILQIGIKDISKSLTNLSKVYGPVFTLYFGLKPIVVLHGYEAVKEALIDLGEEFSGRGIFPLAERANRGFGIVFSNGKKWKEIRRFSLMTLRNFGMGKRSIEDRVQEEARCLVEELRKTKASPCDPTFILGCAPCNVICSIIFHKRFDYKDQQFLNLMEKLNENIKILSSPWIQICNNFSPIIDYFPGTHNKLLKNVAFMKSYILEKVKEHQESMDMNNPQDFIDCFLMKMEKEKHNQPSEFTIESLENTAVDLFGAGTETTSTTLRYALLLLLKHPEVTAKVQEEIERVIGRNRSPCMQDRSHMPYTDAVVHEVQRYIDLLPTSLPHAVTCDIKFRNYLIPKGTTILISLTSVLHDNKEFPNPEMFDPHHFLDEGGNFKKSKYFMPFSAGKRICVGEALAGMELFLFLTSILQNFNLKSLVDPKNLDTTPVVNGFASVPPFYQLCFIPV
sEH inhibitor: soluble epoxide hydrolase inhibitors, primary screen, biochemical, human sEH; Bifunctional epoxide hydrolase 2 (Homo sapiens), P34913; recombinant human sEH enzymatic activity assay; inhibition, % at 2 µM; 0.34% of 91,000 active; AID 707, 2007; in the data active = inhibition above about 80%
sEH act: soluble epoxide hydrolase activators, primary screen, biochemical, human sEH | Bifunctional epoxide hydrolase 2 (Homo sapiens), P34913 | activation, % at 2 µM | purified human sEH enzymatic activity, activator screen | 0.04% of 91,000 active; in the data active = activation above about 37%
CYP2C19 inh: blockers of cytochrome P450 2C19 activity – biochemical, luminescence, ADME assay, primary screen; 21% of 96,000 active; AID 778, 2007; inhibition, % at 5 µM; P33261; CYP2C19 Supersomes, luciferin-H EGE luminescence, 30 min;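 active = CYP2C19 inhibition above a set limit at 5 µM in the primary screen, cut at about 50% in these data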;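 note: plate controls were negative control wells for no effect and 2.5 mM tranylcypromine positive control for full effect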
CYP2C9 inhib: blockers of cytochrome P450 2C9 activity – biochemical, luminescence, ADME assay, primary screen | CYP2C9 Supersomes, luciferin-H conversion | inhibition, % at 5 µM | 20% of 96,000 active | AID 777, 2007;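 active = blocking of liver enzyme CYP2C9 beyond about 50% at 5 µM, limit read from the data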
CYP2C19 act: human CYP2C19 activators, primary screen, biochemical, luminescence. AID 1025, 2008. Cytochrome P450 2C19 (Homo sapiens), P33261. recombinant CYP2C19, luciferin-H EGE luminescence; stronger effect = higher value; 0 = fully inhibited enzyme, 1 = untreated enzyme. 96,000 tested, under 10 active. activation factor at 5 µM;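 active = activation factor of at least 2 at 5 µM in the primary screen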;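 note: 0 = wells with 2.5 mM tranylcypromine and 1 = vehicle-only wells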
* hit, by the source's call; nt = not tested or not shown.

SMILES	CYP2C9 activ	sEH inhibitor	sEH act	CYP2C19 inh	CYP2C9 inhib	CYP2C19 act
Cn1c(Sc2ccccc2Cl)c(C=O)c2ccccc21	0.6	-0.8	-1.2	40.3	35.6	0.6
Cc1cccc2cc(COC(=O)c3cccnc3)c(=O)[nH]c12	0.6	-12.3	11.2	51.7*	38.6	0.5
CCn1cc(C(=O)NCCCOC)c(=O)c2cc(S(=O)(=O)N(C)C3CCCCC3)ccc21	0.2	7.2	-7.2	25.8	76.3*	0.7
O=C(CSc1nc2ccc(S(=O)(=O)N3CCOCC3)cc2[nH]1)N1CCOCC1	0.9	4.8	-3.4	15.6	6.5	0.8
Cc1nc(NCCCn2ccnc2)c2oc3ccccc3c2n1	0	2.9	-2.8	84.7*	95.8*	0.2
CCC(C)N(CCNC(=O)CC1Oc2ccc(C)cc2NC1=O)C1CCCCC1 (stereo unspecified)	1	nt	nt	8.0	2.7	0.9
CCCCn1c(=N)n(CC(O)COc2ccccc2)c2ccccc21 (stereo unspecified)	0.8	3.4	-3.1	42.1	16.1	0.6
CC(C)NC(=O)C1CC(=O)N(c2ccc(F)c(Cl)c2)C1 (stereo unspecified)	1.5	-20.7	17.5	26.8	-49.2	0.7
COc1ccccc1NC(=O)C1=C(C)Nc2nc(-c3cccs3)nn2C1c1cccc(O)c1 (stereo unspecified)	0.3	3.6	-4.9	32.8	69.5*	0.7
Cc1ccc(NC(=O)c2ccc(-n3cccn3)c([N+](=O)[O-])c2)cc1C	0.6	-6.6	5.2	16.9	43.1	0.8
Cc1ccc(S(=O)(=O)Nc2nc(C)c(NC(=O)Nc3ccc(Cl)cc3Cl)s2)cc1	0.4	7.1	-5.4	4.3	61.0*	1
COC(=O)CSc1ncnc2c1sc1nc(N3CCOCC3)c3c(c12)CCCC3	0.7	1.5	2.0	13.4	31.2	0.9
Nc1c(C(=O)NCc2ccc3c(c2)OCO3)c2nc3ccccc3nc2n1CCCN1CCOCC1	0.6	nt	nt	69.4*	44.4	0.3
Nc1nc(CN2CCN(Cc3ccc4c(c3)OCO4)CC2)nc(Nc2ccccc2)n1	0.9	-8.8	10.4	0.7	10.4	1
Cc1nn(C(C)(C)C)c(OC(=O)c2ccc3c(c2)OCO3)c1S(=O)(=O)c1ccccc1	0.2	-7.0	8.8	61.9*	82.9*	0.4
COc1ccc(S(=O)(=O)Nc2ccccc2C(F)(F)F)cc1	0.8	-1.8	7.0	78.2*	21.4	0.2
O=C(NC1CCCCCCC1)c1ccc(S(=O)(=O)N2CCCC2)cc1	0.7	47.1	-47.3	0.7	28.9	1
NC(=O)CSc1ncc(-c2ccccc2)[nH]1	1.2	-4.5	5.9	-27.1	-17.3	1.3
CCCn1c(SCC(=O)c2ccc(OC)c(OC)c2)nc2c1c(=O)n(C)c(=O)n2C	nt	-6.5	11.9	nt	nt	nt
CCOC(=O)c1cncc(NC(=O)c2ccccc2)c1	1	-1.9	1.4	21.1	2.3	0.8
CC1Cc2nc(SCC(=O)NCCc3ccccc3)n(C)c(=O)c2S1 (stereo unspecified)	nt	-3.5	3.2	nt	nt	nt
COC(C(=O)Nc1ccccc1F)c1ccccc1 (stereo unspecified)	1.1	-15.4	17.6	66.4*	-12.9	0.3
Cc1ccccc1Cn1c(=N)n(CC(=O)c2ccco2)c2ccccc21	1	-9.7	7.9	3.2	0.5	1
COCCNS(=O)(=O)c1ccc(SC)cc1	1.2	-10.8	10.2	34.6	-16.4	0.7
Cc1cc(NC(=O)CS(=O)(=O)c2cn(Cc3cccc(F)c3)c3ccccc23)no1	0.3	-6.3	5.4	57.3*	71.5*	0.4
SMILES	CYP2C9 activ	sEH inhibitor	sEH act	CYP2C19 inh	CYP2C9 inhib	CYP2C19 act
Cc1cc(Cl)ccc1OCCCC(=O)N1CCN(C(=O)c2ccco2)CC1	0.7	7.9	-6.0	64.6*	27.3	0.4
CCOc1cc(S(=O)(=O)Nc2cc(C)cc(C)c2)ccc1Cl	2*	2.1	-0.2	98.3*	-96.9	0
Cc1nc(N2CCN(C(=O)c3ccco3)CC2)c2oc3ccccc3c2n1	0.5	nt	nt	69.8*	53.1*	0.3
CCOC(=O)c1c(C)[nH]c(C)c1C(=O)COC(=O)[C@@H](NC(=O)c1ccccc1OCC)C(C)C	0	-0.1	1.5	100.4*	98.5*	0
O=C(CCCOc1ccccc1)N1CCN(c2ccccc2)CC1	0.2	4.5	-3.8	62.4*	78.1*	0.4
c1ccc(-c2nc(N3CCN(c4ccccc4)CC3)nc(-n3ccnc3)n2)cc1	0.3	6.5	-5.1	52.5*	65.6*	0.5
CCCCn1c(SCC(=O)N2CCCCC2)nc2cc(S(N)(=O)=O)ccc21	0.8	5.4	-5.8	9.4	23.7	0.9
O=C(CSc1nnnn1C1CCCCC1)Nc1ccc2c(c1)OCO2	0.5	-1.5	1.6	25.0	53.0*	0.8
CCC(NC(=O)NCCCn1ccnc1)(C(F)(F)F)C(F)(F)F	0.2	nt	nt	97.2*	84.8*	0
O=C(NCc1ccccc1)c1ccc(/C=N/O)nc1	1.1	nt	nt	63.4*	-14.6	0.4
Cc1ccc(C)c2[nH]c(=O)c(CN(CCN3CCCC3)C(=O)Nc3cccc(Cl)c3)cc12	0.9	-9.2	10.6	19.5	12.2	0.8
C=CCOC(=O)/C(=C\c1ccc(OC)cc1)NC(=O)c1ccco1	0.7	0.8	2.4	55.0*	28.9	0.4
NS(=O)(=O)c1ccc(Nc2nc(-c3ccc(O)cc3O)cs2)cc1	0.3	34.2	-35.5	79.4*	68.3*	0.2
C=CCn1c(SCC(=O)Nc2ccc(C)cc2C)nnc1-c1cccnc1	0.1	13.9	-13.1	44.9	86.9*	0.6
CCn1nnc(NC(=O)c2sc3ccccc3c2Cl)n1	nt	13.4	-9.0	nt	nt	nt
O=C1CC(Sc2nnnn2C2CCCCC2)C(=O)N1c1ccccc1 (stereo unspecified)	nt	-3.6	0.1	nt	nt	nt
O=C(c1cnc2n(c1=O)CCS2)N1CCN(c2ccc([N+](=O)[O-])cc2)CC1	0.9	5.6	-7.0	-5.9	8.8	1.1
COC(=O)Oc1nsnc1N1CCOCC1	0.6	-0.4	-1.5	3.5	44.7	1
CCOC(=O)N1CCN(C(=O)COc2ccc(S(=O)(=O)NC(C)C)cc2)CC1	0.8	nt	nt	-10.0	17.8	1.1
Cn1c(-c2sc3ccccc3c2Cl)n[nH]c1=S	0.2	3.1	-3.8	52.4*	77.0*	0.5
